# Measurements taken from article PMC11574364.
# Tests used:
# Assay in all cases: protein domain microarray probed with biotinylated miRNA; Domain array: 20 mM Tris-HCl pH 7.4, 200 mM KCl, 0.2 mM EDTA, 0.05% NP40, 2 ug/ul heparin, overnight 4 C. ORF array: PBS pH 7.0 with RNase inhibitor, 100 ng RNA; high values mean tight binding
# Settings in all cases: ssRNA
# RKHD1 = molecular target: T1, RKHD1 (Homo sapiens, UniProt Q86XN8)
# T1 sequence: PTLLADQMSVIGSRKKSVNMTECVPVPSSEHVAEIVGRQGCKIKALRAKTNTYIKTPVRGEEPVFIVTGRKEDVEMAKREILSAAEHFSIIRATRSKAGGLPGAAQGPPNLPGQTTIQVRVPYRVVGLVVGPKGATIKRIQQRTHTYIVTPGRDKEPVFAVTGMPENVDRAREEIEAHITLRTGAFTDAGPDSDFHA
# RBMS3 = molecular target: T2, RBMS3 (Homo sapiens, UniProt Q6XE24)
# T2 sequence: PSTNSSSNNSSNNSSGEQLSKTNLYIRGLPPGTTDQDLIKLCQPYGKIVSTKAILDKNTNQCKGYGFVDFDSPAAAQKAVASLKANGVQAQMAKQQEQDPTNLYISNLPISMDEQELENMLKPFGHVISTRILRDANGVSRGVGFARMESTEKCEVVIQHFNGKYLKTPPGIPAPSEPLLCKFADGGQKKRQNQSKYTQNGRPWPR
# SAFB1 = SAFB1 (Homo sapiens, UniProt Q15424)
# Chain of SAFB1 (Q15424 380-500): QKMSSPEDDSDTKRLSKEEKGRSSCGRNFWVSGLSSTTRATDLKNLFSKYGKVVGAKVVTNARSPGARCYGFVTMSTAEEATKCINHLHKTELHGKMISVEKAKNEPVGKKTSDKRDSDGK
# PSF = molecular target: T3, PSF (Homo sapiens, UniProt P23246)
# T3 sequence: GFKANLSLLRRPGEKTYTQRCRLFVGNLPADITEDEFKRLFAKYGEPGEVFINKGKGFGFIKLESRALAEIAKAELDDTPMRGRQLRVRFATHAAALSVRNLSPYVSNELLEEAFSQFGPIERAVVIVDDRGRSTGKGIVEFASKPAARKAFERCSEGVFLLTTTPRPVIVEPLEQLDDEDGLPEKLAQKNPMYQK
# ADAR(1) = molecular target: T4, ADAR(1) (Homo sapiens, UniProt P55265)
# T4 sequence: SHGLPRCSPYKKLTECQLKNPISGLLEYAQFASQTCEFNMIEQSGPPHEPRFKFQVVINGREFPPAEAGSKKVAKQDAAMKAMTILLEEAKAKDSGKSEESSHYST
# ANKRD17 = molecular target: T5, ANKRD17 (Homo sapiens, UniProt O75179)
# T5 sequence: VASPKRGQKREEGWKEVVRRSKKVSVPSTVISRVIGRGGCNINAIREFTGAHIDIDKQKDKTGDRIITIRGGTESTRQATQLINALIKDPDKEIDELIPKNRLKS
# YTHDC2 = molecular target: T6, YTHDC2 (Homo sapiens, UniProt Q9H6S0)
# T6 sequence: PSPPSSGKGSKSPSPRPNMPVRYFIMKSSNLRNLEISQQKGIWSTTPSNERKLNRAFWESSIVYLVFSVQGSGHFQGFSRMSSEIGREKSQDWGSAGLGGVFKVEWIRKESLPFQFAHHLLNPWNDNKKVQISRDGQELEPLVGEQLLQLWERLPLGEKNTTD
# VIGILIN(11-14) = VIGILIN(11-14) (Homo sapiens, UniProt Q00341)
# Chain of VIGILIN(11-14) (Q00341 861-1229): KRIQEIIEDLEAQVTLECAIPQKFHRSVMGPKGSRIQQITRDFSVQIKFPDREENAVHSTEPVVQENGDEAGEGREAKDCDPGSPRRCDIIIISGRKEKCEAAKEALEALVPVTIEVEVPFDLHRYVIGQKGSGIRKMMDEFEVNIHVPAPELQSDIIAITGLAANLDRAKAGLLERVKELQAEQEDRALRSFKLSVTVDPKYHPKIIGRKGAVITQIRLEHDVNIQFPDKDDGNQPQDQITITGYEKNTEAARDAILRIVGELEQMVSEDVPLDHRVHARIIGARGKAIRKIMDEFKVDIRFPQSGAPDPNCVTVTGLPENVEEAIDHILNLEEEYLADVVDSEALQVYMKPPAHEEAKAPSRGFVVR
# RBM20 = molecular target: T7, RBM20 (Homo sapiens, UniProt Q5T481)
# T7 sequence: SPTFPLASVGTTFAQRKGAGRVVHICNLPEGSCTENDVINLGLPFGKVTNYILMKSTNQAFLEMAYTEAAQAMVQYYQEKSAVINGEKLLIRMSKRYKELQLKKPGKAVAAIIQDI
# RNPC3(1) = molecular target: T8, RNPC3(1) (Homo sapiens, UniProt Q96LT9)
# T8 sequence: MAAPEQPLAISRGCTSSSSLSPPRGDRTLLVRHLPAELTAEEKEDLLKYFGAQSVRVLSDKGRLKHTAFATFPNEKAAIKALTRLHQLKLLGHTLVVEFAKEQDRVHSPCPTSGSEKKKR
Sequence,binding signal (RKHD1),binding signal (RBMS3),binding signal (SAFB1),binding signal (PSF),binding signal (ADAR(1)),binding signal (ANKRD17),binding signal (YTHDC2),binding signal (VIGILIN(11-14)),binding signal (RBM20),binding signal (RNPC3(1))
UAGCUUAUCAGACUGAUGUUGA,977 ± 62.8 fluorescence intensity,45.1 ± 0.672 fluorescence intensity,37.5 ± 1.2 fluorescence intensity,–,–,–,–,–,–,–
UGAGGUAGUAGGUUGUGUGGUU,1570 ± 135 fluorescence intensity,564 ± 40.7 fluorescence intensity,633 ± 29.4 fluorescence intensity,1020 ± 15.7 fluorescence intensity,30.1 ± 1.12 fluorescence intensity,94.6 ± 8.68 fluorescence intensity,156 ± 16.8 fluorescence intensity,968 ± 111 fluorescence intensity,66.7 ± 5.15 fluorescence intensity,391 ± 55.5 fluorescence intensity
UGAGGUAGUAGGUUGUAUAGUU,1260 ± 32.7 fluorescence intensity,86.8 ± 4.41 fluorescence intensity,94.4 ± 9.54 fluorescence intensity,265 ± 6.17 fluorescence intensity,–,26 ± 1.62 fluorescence intensity,27.7 ± 2.35 fluorescence intensity,145 ± 5.55 fluorescence intensity,–,38.5 ± 11.8 fluorescence intensity
UGAGGUAGUAGGUUGUAUGGUU,1910 ± 204 fluorescence intensity,363 ± 14.3 fluorescence intensity,299 ± 26.8 fluorescence intensity,837 ± 12.7 fluorescence intensity,27.9 ± 1.27 fluorescence intensity,51.9 ± 4.92 fluorescence intensity,143 ± 6.97 fluorescence intensity,911 ± 66.7 fluorescence intensity,53.6 ± 5.51 fluorescence intensity,192 ± 55.7 fluorescence intensity
AGAGGUAGUAGGUUGCAUAGUU,2940 ± 199 fluorescence intensity,410 ± 20.1 fluorescence intensity,280 ± 28.4 fluorescence intensity,905 ± 13.5 fluorescence intensity,20.7 ± 1.3 fluorescence intensity,36.4 ± 1.75 fluorescence intensity,114 ± 5.32 fluorescence intensity,285 ± 6.8 fluorescence intensity,39.7 ± 5.85 fluorescence intensity,201 ± 18.2 fluorescence intensity
CAGUGCAAUGAUGAAAGGGCAU,1330 ± 109 fluorescence intensity,211.2 ± 1.16 fluorescence intensity,228 ± 31.6 fluorescence intensity,80.6 ± 13.1 fluorescence intensity,–,37 ± 2.43 fluorescence intensity,65.2 ± 5.22 fluorescence intensity,287 ± 28.5 fluorescence intensity,34.77 ± 0.255 fluorescence intensity,61.8 ± 4.94 fluorescence intensity
